Results from the supplement of paper PMC12669032.
Values without a mark were called inactive.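 The calls were made as follows: active = AUC reduced over 20% with Padj below 0.05 in at least 2 of 3 replicates; inactive = otherwise.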

What was measured:
Assay in all cases: growth AUC relative to DMSO control (median of replicates) (fraction); higher = more growth (less inhibition), active = hit call of the paper
Settings in all cases: 20 µM; 24 h
[1] = test system: Akkermansia muciniphila
In short: (§1)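 Gut bacterial monocultures in mGAM were treated with 20 µM compound (1% DMSO) and grown anaerobically at 37 °C in round-bottom 96-well plates from OD600 0.05. OD600 was read hourly for 24 h, with the minimum OD set to 0. Area under the growth curve was normalised to the plate median of solvent-only wells, or to row and column medians on the industrial chemical plate. Each value is the median of three biological replicates, each grown on a separate day.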

[2] = test system: Bacteroides caccae
In short: as §1

[3] = test system: Bacteroides clarus
In short: as §1

[4] = test system: Bacteroides dorei
In short: as §1

[5] = test system: Bacteroides stercoris
In short: as §1

[6] = test system: Bacteroides thetaiotaomicron
In short: as §1

[7] = test system: Bacteroides uniformis
In short: as §1

[8] = test system: Bifidobacterium longum subsp. longum
In short: as §1

[9] = test system: Clostridium difficile
In short: as §1

[10] = test system: Collinsella aerofaciens
In short: as §1

SMILES | growth AUC [1] | growth AUC [2] | growth AUC [3] | growth AUC [4] | growth AUC [5] | growth AUC [6] | growth AUC [7] | growth AUC [8] | growth AUC [9] | growth AUC [10]
Cc1cccc2sc3nncn3c12 | 0.892 | 0.989 | 0.965 | 1.04 | 1.03 | 0.993 | 1.01 | 0.964 | 0.973 | 1.07
COP(=O)(OC)O/C(=C\Cl)c1ccc(Cl)cc1Cl | 1.11 | 0.975 | 1.02 | 1.03 | 1.02 | 0.969 | 1.01 | 1.02 | 0.97 | 0.997
Cc1ccccc1C(=O)Nc1cccc(OC(C)C)c1 | 0.926 | 1.01 | 0.992 | 1 | 0.993 | 0.928 | 0.945 | 1.02 | 0.984 | 1
Cc1c(COC(=O)[C@@H]2[C@H](/C=C(\Cl)C(F)(F)F)C2(C)C)cccc1-c1ccccc1 | 0.924 | 0.971 | 0.998 | 1.01 | 0.972 | 0.974 | 1.01 | 0.923 | 1.02 | 0.928
N#Cc1nn(-c2c(Cl)cc(C(F)(F)F)cc2Cl)c(N)c1C(F)(F)F | 1.08 | 0.898 | 0.741 (active) | 0.773 | 0.626 | 1.01 | 0.97 | 0.858 | 0.609 (active) | 0.967
